RXFP1 antag: qHTS Assay for Antagonists of the Relaxin Receptor RXFP1. activity change, negative = inhibition, % at 57.5 µM. Relaxin receptor 1 (Homo sapiens), Q9HBX9. HEK293-RXFP1, relaxin-stimulated cAMP HTRF, 30 min; active compounds read low. actives 0.59% (n = 350,000);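 active means activity change of -60% or lower, but not beyond a set lower limit; inconclusive means change between -60% and -40%, or beyond the set limit; inactive means change above -40%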; further: on the % scale 0 is the no-effect control and ±100 the full control effect
gsp antag: qHTS for Antagonists of gsp, the Etiologic Mutation Responsible for Fibrous Dysplasia/McCune-Albright Syndrome: qHTS; actives 0.4% (n = 340,000); gsp-mutant cells, cAMP HTRF, 30 min; AID 624288, 2012; Potency, µM (top dose mostly 76.9 µM), without a hit: top-dose activity change, negative = inhibition, actives largely listed as inhibitors; calls by dose curve; cell line not stated here;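 further: intracellular cAMP measured with PDE inhibitor Ro 20-1724 present during compound exposure; potency means the concentration at half of the fitted maximal effect; on the % scale 0 is the no-effect control and ±100 the full control effect; nearly all actives have a fitted effect of over 65% in size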
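Cells, 2000/well, grown 16–24 h in DMEM 10% FBS with 0.5 mg/ml G418, then compounds plus […] (300 uM addition stock), 30 min at 37C. cAMP read by HTRF (cAMP-d2 and anti-cAMP antibody-K in lysis buffer) after 30 min RT.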
Tb PFK block: qHTS Assay to Find Inhibitors of T. brucei phosphofructokinase. ATP-dependent 6-phosphofructokinase (Trypanosoma brucei brucei), O15648. T. brucei PFK, ADP-Glo luminescence. Potency, µM (highest dose often 57.5 µM), for inactives: top-dose activity, negative = inhibition, usual class: inhibitors. actives 0.17% (n = 330,000). AID 485367, 2010;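 further: potency means the concentration at half of the fitted maximal effect; 0% = uninhibited 1x PFK enzyme wells and -100% = no-enzyme wells; nearly all actives have a fitted effect of over 60% in size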
Target sequence (O15648 whole entry, looked up): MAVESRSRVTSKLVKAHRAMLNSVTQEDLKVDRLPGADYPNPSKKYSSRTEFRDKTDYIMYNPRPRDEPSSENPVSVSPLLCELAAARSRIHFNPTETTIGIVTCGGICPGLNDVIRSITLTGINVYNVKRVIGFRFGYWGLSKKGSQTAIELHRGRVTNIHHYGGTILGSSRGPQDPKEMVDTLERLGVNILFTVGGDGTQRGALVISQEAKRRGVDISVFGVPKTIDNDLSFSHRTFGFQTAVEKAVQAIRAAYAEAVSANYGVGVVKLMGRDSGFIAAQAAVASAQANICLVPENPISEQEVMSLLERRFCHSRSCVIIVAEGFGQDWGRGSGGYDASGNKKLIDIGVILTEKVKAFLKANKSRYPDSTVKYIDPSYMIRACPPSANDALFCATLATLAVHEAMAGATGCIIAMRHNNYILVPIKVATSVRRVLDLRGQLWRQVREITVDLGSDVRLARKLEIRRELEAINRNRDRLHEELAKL
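Compounds were pin-transferred as a titration series up to 57 uM into substrate buffer (0.5 mM F6P, 0.1 mM ATP, pH 8.0), then 1.25 nM PFK was added and reactions ran 45 min before ADP-Glo detection.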
gsp agonist: qHTS for Agonist of gsp, the Etiologic Mutation Responsible for Fibrous Dysplasia/McCune-Albright Syndrome: qHTS; AID 624287, 2012; Potency, µM (doses to about 76.9 µM), for the others: at the highest dose activation (cAMP increase), most hits filed as activators; gsp mutant cells, cAMP HTRF, 30 min; actives 0.13% (n = 340,000); active means well fitted activation curve with a large enough effect; inconclusive means small, poorly fitted or top-dose-only effect, or another doubt; inactive means no such curve, though single readings can be large or run the other way; cell line not stated here;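 further: phosphodiesterase inhibitor Ro 20-1724 added with compounds to block cAMP breakdown; potency means the concentration at half of the fitted maximal effect; nearly all actives have a fitted effect of over 60% in size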
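Cells in DMEM/10% FBS with G418 were pretreated with compounds in DMSO plus […] (300 uM stock) for 30 min at 37C. cAMP was measured by HTRF (cAMP-d2 plus anti-cAMP antibody-K) after 30 min at room temperature.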
RXFP1 agonist: qHTS Assay for Agonists of the Relaxin Receptor RXFP1; Relaxin receptor 1 (Homo sapiens), Q9HBX9; HEK293T-RXFP1 cAMP TR-FRET, 30 min; response scale: percent of porcine relaxin response, buffer zero; actives 0.3% (n = 370,000); Potency, µM (series often up to 57.5 µM), for inactives: at the highest dose activation, most hits filed as activators; AID 2676, 2010; further: potency means the concentration at half of the fitted maximal effect; on the % scale 0 is the no-effect control and ±100 the full control effect; nearly all actives have a fitted effect of over 60% in size
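HEK293T cells stably expressing RXFP1 were pretreated with the PDE4 inhibitor Ro 20174, exposed to compounds for 30 min at 37C, lysed, and cAMP was read by TR-FRET. Data normalized to buffer (basal) and 29 nM porcine relaxin (100%).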
p53 reactivation: qHTS assay for re-activators of p53 using a Luc reporter; AID 504706, 2011; Potency, µM (highest dose often 92.2 µM), without a hit: at the highest dose activity change, positive = activation, actives largely listed as activators; H1299 p53-A138V BP100-luciferase reporter, luminescence, 24 h; actives 0.063% (n = 320,000); further: potency means the concentration at half of the fitted maximal effect; % of control where 0% means no effect; nearly all actives have a fitted effect of over 45% in size
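H1299 (p53-null), stable ts p53-A138V + BP100-Luc; 1000 cells/well, Opti-MEM/10% FBS; cpd 4 pt, 1:5; 24 h, 37 deg C, 5% CO2; detection reagent 10 min RT; luminescence.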
* marks the source's active call; other numbers are inactive results; ? = inconclusive; · = no result shown; [ ] = dose if it differs, or a comment. Most compounds without a hit are left out; they make up all but 1.1% or so of the library. Unless noted, the call rests on the fitted dose curve; in most records, active means well fitted curve in the direction sought with a large enough effect; inconclusive means small, poorly fitted or top-dose-only effect, or another doubt; inactive means no such curve, though single readings can be large; an effect the other way counts as inactive or inconclusive.

SMILES	RXFP1 antag	gsp antag	Tb PFK block	gsp agonist	RXFP1 agonist	p53 reactivation
O=C(CSc1nnc(-c2cccnc2)s1)Nc1ccccc1	-9	-14%	2%	?	17%	3%
CCOC(=O)c1ccc(Nc2nnc(C(C)(C)C)c(=O)[nH]2)cc1	-10	40µM*	-16%	2%	1%	?
S=c1[nH]ccc2ccccc12	6	28%	·	5µM*	·	·
O=C(Nc1ccncc1)c1ccc2c(c1)C(=O)N(C1CCCCC1)C2=O	-11	22µM*	1%	-38%	0%	2%
C=C1CC(Cn2cc(Br)c(=O)[nH]c2=O)(c2ccc(-c3ccccc3)cc2)OC1=O (stereo unspecified)	-90*	7%	·	13%	·	·
O=C(CSc1ccc2nnc(-c3cccnc3)n2n1)Nc1cccc(F)c1	2	23%	2%	?	?	4%
CC(NCc1ccc2c(c1)OCO2)c1ccccc1 (stereo unspecified)	5	9%	1%	8%	-3%	5%
CCC(=O)OCCNc1cc(SCCC(=O)OC)c2nonc2c1[N+](=O)[O-]	-34	0%	-6%	?	1%	-30%
COc1ccc(-c2nn(CCC(=O)O)cc2/C=N/NC(N)=S)cc1	4	1%	0%	0%[15.4 µM]	-2%	-4%
Cc1csc(SCC(=O)Nc2cc(C(N)=O)cc(C(N)=O)c2)n1	-15	4%	0%	1%[15.4 µM]	·	4%
COc1ccc(CNC(=S)N/N=C(/C)c2ccccc2)cc1	-8	-12%	1%	16%[15.4 µM]	0%	28µM*
CCC(=O)N1N=C(c2ccc(NS(=O)(=O)c3ccccc3)cc2)CC1c1ccco1 (stereo unspecified)	-12	32µM*	2%	5%	·	0%
CC1(C)CC(=S)Nc2ccccc2S1	11	2%	-6%	3%	2%	-14%
CCCCC(=O)NC(c1ccc([N+](=O)[O-])cc1)c1c(O)ccc2ccccc12 (stereo unspecified)	-62*	?	5%	3%[15.4 µM]	0%	-1%
Cc1cc(C)n(-c2nc(Nc3ccccc3C(F)(F)F)nc(-n3nc(C)cc3C)n2)n1	?	28µM*	-2%	6%	2%	7%
COc1ccc(C2c3ccc4ccccc4c3Oc3ncn(CCN(C)C)c(=N)c32)cc1 (stereo unspecified)	-108*	5%	2%	7%	2%	-2%
CCCCn1c(=N)n(CCOc2ccc(C)cc2)c2ccccc21	-75*	5%	-5%	-1%	2%	-27%
COc1ccc(-c2csc(Nc3ncccc3C)n2)cc1OC	-22	?	16%	1%	0%	?
CC1CCCCN1CCCNC(=O)c1nn(C)c2c1CS(=O)(=O)c1ccccc1-2 (stereo unspecified)	-3	29%	0%	21%	0%	8%
COC(=O)c1c(NC(=S)Nc2ccc(CC(=O)O)cc2)sc(C)c1C	-63*	0%	13%	?	18%	8%
C[C@@H](C(=O)NCC1CC1)[C@@H]1C[C@@]1(C)[C@@H](NC(=O)OCc1ccccc1)c1ccccc1	·	0%	-2%	·	1%	-5%
c1ccc2c(c1)ncn2CCCOc1ccc2c(c1)CCC2	12	28µM*	1%	-18%	1%	9%
CCCCn1c(N)c(-c2nc3ccccc3s2)c2c([N+](=O)[O-])nn(C)c(=O)c21	-21	-4%	4%	3%	1%	6%
N#CC(c1ccc([N+](=O)[O-])cc1)C(CC(=O)c1ccccc1)c1ccccc1 (stereo unspecified)	-1	-4%	·	10%	·	·
O=C(CSc1n[nH]c(-c2ccccc2)n1)N1CCOCC1	-5	5%	0%	-5%	2%	14%
SMILES	RXFP1 antag	gsp antag	Tb PFK block	gsp agonist	RXFP1 agonist	p53 reactivation
CC1=CSC2=NC(=O)/C(=C/c3cccc(OC(=O)c4ccco4)c3)C(=N)N12	-80*	0%	2%	18%	-1%	28%
C=CCNC(=S)N/N=C/c1ccc(N(CC)Cc2ccccc2)cc1	7	3%	-2%	6%	2%	1%
Cc1cccc(OCC(=O)N(Cc2ccco2)c2c(N)n(Cc3ccccc3)c(=O)[nH]c2=O)c1	-6	50µM*	0%	-31%	-1%	5%
O=C(O)c1ccc(CSc2ncn[nH]2)cc1	1	6%	-10%	-6%	2%	7%
O=C(C1CC1)N1N=C(c2ccncc2)CC1(O)C(F)(F)F (stereo unspecified)	-62*	-1%	-3%	-20%	0%	0%
O=C(O)CNS(=O)(=O)c1ccc2c(c1)C(=O)c1cc(S(=O)(=O)NCC(=O)O)ccc1-2	2	3%	13%	13µM*	28%	11%
Cc1cc(C)nc(SCc2cc(=O)c(OC(=O)c3ccc(Cl)c([N+](=O)[O-])c3)co2)n1	-3	35µM*	3%	-38%	5%	-3%
CCOC(=O)c1c(-c2ccccc2)oc2ccc(OCC(O)CNCCN(C)C)cc12 (stereo unspecified)	-100*	13%	2%	8%[15.4 µM]	0%	-16%
Cc1[nH]n(-c2ccccc2)c(=O)c1/C=C1/C=c2ccccc2=N1	2	9%	0%	18%[15.4 µM]	1%	15%
COc1ccc2cc(CCN3C(=O)c4ccccc4C3=O)c(=O)[nH]c2c1	·	8%	0%	11µM*	?	12%
COc1ccc(NC(=O)Cc2c(F)cccc2Cl)cc1	2	18%	-4%	-49%	0%	20%
Cc1oc2cc(Br)c(O)c(Br)c2c1-c1ccccc1	-101*	-13%	-3%	9%[15.4 µM]	0%	?
CCC(=O)NCCc1cc2ccc(C)cc2[nH]c1=O	·	-5%	-10%	2%	-1%	-3%
CCOC(=O)C1=C(C)NC(C)=C(C(=O)OCC)C1C(=O)OCC(=O)NCc1ccc(F)cc1	4	2%	?	-49%	·	-10%

Screening results from PubChem BioAssay.
